High-throughput results from PubChem.
In the library only some 0.9% were active in any assay of this set; here they are far more common.
PPARg SRC2 recr: PPARgamma-driven SRC-2 recruitment agonism; P37231; PPARgamma LBD-SRC-2 recruitment, biochemical; activation, % at 8 µM; 0.34% of 200,000 active; AID 1032; in the data active = activation above about 22%;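 note: 0% = vehicle and 100% = reference agonist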
Target sequence (P37231 whole entry, looked up, the tested form may be a part): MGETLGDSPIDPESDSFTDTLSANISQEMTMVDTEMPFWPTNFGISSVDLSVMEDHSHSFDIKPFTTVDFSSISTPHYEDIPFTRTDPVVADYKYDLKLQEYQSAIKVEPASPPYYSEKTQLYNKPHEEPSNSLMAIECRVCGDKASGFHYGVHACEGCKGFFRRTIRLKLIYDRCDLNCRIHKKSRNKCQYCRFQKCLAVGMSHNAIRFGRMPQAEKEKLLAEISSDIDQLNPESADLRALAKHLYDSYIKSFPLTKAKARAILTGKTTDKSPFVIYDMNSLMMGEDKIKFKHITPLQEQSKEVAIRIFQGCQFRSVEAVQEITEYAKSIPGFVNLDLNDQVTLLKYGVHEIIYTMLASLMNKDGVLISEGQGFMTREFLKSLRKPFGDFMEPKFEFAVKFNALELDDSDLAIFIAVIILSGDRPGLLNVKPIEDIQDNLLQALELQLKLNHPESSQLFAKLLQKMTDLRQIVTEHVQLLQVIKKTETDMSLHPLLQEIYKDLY
PPARg SRC-3 ag: PPARgamma-driven SRC-3 recruitment agonism; biochemical PPARgamma/SRC-3 coactivator recruitment assay; P37231; activation, % at 8 µM; 0.26% of 200,000 active; in the data active = activation above about 23%;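 note: 0% = DMSO and 100% = reference agonist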
SRC3 TRFRET art: TR-FRET artefact, counter-screen to PPARgamma/SRC-3 agonist assay. 0.39% of 99,000 active. TR-FRET ratio at 8 µM. AID 1048. PPARgamma/SRC-3 format; stronger effect = higher value
SRC1 TRFRET art: TR-FRET artefact, counter-screen to PPARgamma/SRC-1 agonist assay | AID 1051 | 0.34% of 99,000 active | TR-FRET ratio at 8 µM | TR-FRET detection artefact counter-screen, emission ratio; stronger effect = higher value; in the data active = TR-FRET ratio above about 2300
SRC2 TRFRET art: TR-FRET artefact, counter-screen to PPARgamma/SRC-2 agonist assay; stronger effect = higher value; TR-FRET ratio at 8 µM; 0.4% of 200,000 active
PPARg SRC-1 ag: agonists of human PPARgamma SRC-1 coactivator recruitment | P37231 | PPARgamma-SRC-1 coactivator recruitment biochemical assay | activation, % at 8 µM | 0.41% of 200,000 active | AID 631; in the data active = activation above about 19%;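 note: 0% = DMSO and 100% = reference agonist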
The depositor's hits bear a star; . = not tested or not shown. Cut-off read from the data, not from the text of the source, unless noted: active = TR-FRET ratio above about 2000; inactive = the rest.

SMILES	PPARg SRC2 recr	PPARg SRC-3 ag	SRC3 TRFRET art	SRC1 TRFRET art	SRC2 TRFRET art	PPARg SRC-1 ag
Cc1nn(C)c(Oc2cccc(Cl)c2)c1C(=O)Nc1ccc(F)cc1	-4.5	-2.6	.	.	1339	-2.8
CC(=O)c1cccc(-n2nnnc2SCC(=O)N2CCCC2)c1	0.4	-13.3	.	.	1600	-4.9
COc1ccc(-c2cc(C(F)(F)F)nc(-n3ccnc3)n2)cc1	4.4	2.6	1829	2019	1545	3.9
CC(C)C(=O)NC(=S)Nc1ccc(S(=O)(=O)Nc2nccs2)cc1	8.6	4.5	1730	2318*	1735	4.3
CC1Cc2ccccc2N1C(=O)CSc1nnc(-c2ccccc2)c(-c2ccccc2)n1 (configuration not stated)	0.3	2.4	.	.	3425*	-2.7
COc1ccc(CSCC(=O)N/N=C/c2ccc(OCC(=O)NCc3ccco3)cc2)cc1	-0.7	4.6	.	.	1647	6.9
CC(C)NCC(O)COc1ccc2c(c1)CCC2 (configuration not stated)	-1.6	0.2	1344	1566	1468	-5.7
CCc1cc2c(=O)c(-c3nc(C)cs3)c(CCCC(=O)O)oc2cc1O	2.3	4.3	1707	1835	1611	4.1
c1cncc(-c2nc(N3CCOCC3)c3ccccc3n2)c1	-2.4	2.8	.	.	1467	-12.4
COc1ccc(S(=O)(=O)N2CCN(C3Cc4ccccc4C3)CC2)cc1	-1.2	6.4	2079*	1748	1352	-6.3
Cc1ccc2nc(-c3cccnc3SCC(=O)N3c4ccccc4CC3C)[nH]c2c1 (configuration not stated)	4.2	4.6	.	.	2147*	3.4
NC(=S)Nc1cccc2cc3ccccc3cc12	22.3*	15.9	.	.	1632	13.7
COc1ccc(-c2noc(-c3ccc(Br)o3)n2)cc1OC	-1.2	36.0*	.	.	1607	5.9
CCN(CC)S(=O)(=O)c1ccc(NC(=O)c2cc(-c3cccs3)nc3ccccc23)cc1	-2.3	3.7	1556	1867	1711	2.5
CCOC(=O)C1=C(C)OC(N)=C(C#N)C1c1cc2ccccc2nc1N1CCCCC1 (configuration not stated)	15.4	26.4*	.	.	1713	14.8
CCOC(=O)C1(CC2CCCCO2)CCN(C(=O)Nc2ccc(C)c(C)c2)CC1 (configuration not stated)	-3.2	-2.7	1502	1616	1487	-5.4
CCOc1nc(-c2ccccc2)ccc1-c1noc(-c2cccs2)n1	2.9	-5.5	.	.	1549	33.7*
Cc1[nH]c2ccccc2c1/C=N/Nc1ccccn1	9.7	8.9	1761	1781	2002*	15.2
O=C(CSc1ccc(-c2ccco2)nn1)NCc1ccccc1Cl	6.4	5.9	1557	2338*	1506	2.8
CCN(CC)CCn1c(NC(=O)c2ccc(Cl)cc2)nc2ccccc21	153.1*	1.1	.	.	4842*	-4.7
COc1ccc(-c2nc(N3CCCCCC3)sc2C(=O)c2ccccc2)cc1	15.9	13.5	.	.	2098*	12.5
COc1cc(OC)cc(-n2nnnc2SCC(=O)Nc2ccc(C(C)=O)cc2)c1	7.1	-0.8	.	.	1477	51.1*
COC(=O)c1c(C(=O)OC)c2cc(C)ccn2c1Cl	8.7	2.9	.	.	1615	5.6
O=C(N/N=C/c1ccccc1O)C1(O)c2ccccc2-c2ccccc21	-3.6	-0.4	1680	2073	1576	3.6
COc1ccc(OCC(=O)NNC(=O)CCc2ccccc2)cc1	-1.9	-2.6	1553	1505	1544	-11.2
SMILES	PPARg SRC2 recr	PPARg SRC-3 ag	SRC3 TRFRET art	SRC1 TRFRET art	SRC2 TRFRET art	PPARg SRC-1 ag
CCc1ccc(N2CSC3=C(C#N)C(c4cccs4)CC(=O)N3C2)cc1 (configuration not stated)	35.5*	7.8	1937	2307	2462*	10.1
Cc1ccccc1N=Cc1cc2c(cc1O)OC(N)=C(C#N)C2c1ccccc1 (configuration not stated)	9.3	2.6	1831	2419*	1668	13.5
O=C(NC1CCCCC1)C(c1ccc(Cl)cc1)N(C(=O)c1ccccn1)c1cccnc1 (configuration not stated)	6.8	-2.2	1551	1958	1638	2.6
CSCCNC(C)=O	24.4*	2.2	.	.	2040*	-1.1
COc1ccc(C2=NN(c3nc(-c4ccccc4)c(CC(=O)O)s3)C(c3ccco3)C2)cc1 (configuration not stated)	0.9	14.2	2153*	2061	1644	6.6
O=C(COC(=O)c1ccc(Cl)c(S(=O)(=O)N2CCc3ccccc3C2)c1)Nc1ncc(Cl)cc1Cl	-1.2	8.9	2156*	2306	1932	8.8
CCOC(=O)c1sc(=NC(=O)c2cc(OC)c(OC)c(OC)c2)n(C)c1C	-3.5	337.5*	.	.	1659	-0.7
COc1cc(-c2nc3ccccn3c2/N=C/c2ccc(F)cc2)ccc1O	1.3	3.0	1737	2014	1636	9.6
CCc1nc(SCc2ccc(F)cc2)[nH]c(=O)c1C#N	56.6*	-0.1	.	.	2794*	-2.0
CC(C)N(C(=O)Cn1cc(SCC(=O)NCC2CCCO2)c2ccccc21)C(C)C (configuration not stated)	1.2	1.8	1645	1859	1473	0.7
CCc1cc2ccc(C)cc2nc1SCC(=O)Nc1cc(C)on1	-2.1	1.4	1470	1621	1591	-1.8
CCCNC(=O)C(CC)NS(=O)(=O)c1ccc(OC)cc1 (configuration not stated)	12.9	44.5*	.	.	1497	6.9
O=C(COC(=O)C1CCN(S(=O)(=O)c2cccs2)CC1)c1ccc2c(c1)OCCO2	-6.8	-10.9	.	.	2115*	-6.4
CCN(CC)CCN1C(=O)C(O)=C(C(=O)c2sc(C)nc2C)C1c1cccnc1 (configuration not stated)	1.5	4.3	.	.	1457	-12.7
Cc1ccc(S(=O)(=O)N2CCCC(C(=O)N(Cc3cccs3)C3CC3)C2)cc1 (configuration not stated)	0.4	-1.4	1683	1593	2180*	4.9
Cc1oc(-c2cccc(Cl)c2)nc1CN1CCC(C(=O)N2CCN(c3ccccc3F)CC2)CC1	1.1	5.9	1480	2346*	1765	11.9
Cc1cccc(NC(=O)CNC(=O)COc2ccc(C(=O)c3ccc(F)cc3)cc2)c1C	1.3	3.5	1628	1970	1480	2.9
Cc1ccc2oc(=O)cc(CN3CCC(C)CC3)c2c1	22.6*	13.2	.	.	1609	-3.0
O=C(Nn1c(O)c(C=C2N=c3ccccc3=N2)sc1=S)c1ccc(Cl)cc1	-4.5	-0.2	.	.	1686	3.5
NNc1nc(-c2ccccc2Cl)nc2sc3c(c12)CCCC3	9.4	4.2	1658	1803	1615	0.2
O=C(COC(=O)C1CCN(S(=O)(=O)c2cccs2)CC1)c1cc2ccccc2o1	6.9	-0.4	.	.	2135*	-3.4
Cc1nnc(N(CCC#N)CCC#N)s1	2.9	-1.4	.	.	1539	-0.7
Cc1ccc(NN2C(=O)C=C(c3ccccc3)C2=O)cc1	-2.6	1.0	1596	2083	1619	10.3
